Measurements as given in the supplement of paper PMC6555819.

Legend:
Test in all cases: PBM binding z-score (relative to random genomic background probes); higher = stronger binding; sequences stand for … in GC…GCGATTGACAGCGTAGAATGAAGG
[1] = system: FXR:RXRa (NR concentration 270 nM, RXRa partner concentration 90 nM)
Method in brief: (§1)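 Binding buffer was PBS pH 7.4 with 2% milk, 0.02% Triton X-100, 1 mM DTT, 0.2 mg/mL BSA and 0.4 mg/ml salmon testes DNA. In it, ligand-free nuclear receptor dimers were incubated 1 h on custom Agilent 4×180K protein-binding microarrays carrying double-stranded probes. Antibodies against each partner (one per run) detected binding, and z-scores were calculated against random background probes after regression normalization of scanned fluorescence.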

[2] = system: LXRa:RXRa (NR concentration 270 nM, RXRa partner concentration 90 nM)
Method in brief: as §1

[3] = system: LXRa homodimer (NR concentration 270 nM)
Method in brief: as §1

[4] = system: LXRb:RXRa (NR concentration 270 nM, RXRa partner concentration 90 nM)
Method in brief: as §1

[5] = system: LXRb homodimer (NR concentration 270 nM)
Method in brief: as §1

[6] = system: PPARa:RXRa (NR concentration 270 nM, RXRa partner concentration 90 nM)
Method in brief: as §1

[7] = system: PPARg:RXRa (NR concentration 180 nM, RXRa partner concentration 90 nM)
Method in brief: as §1

[8] = system: PPARg:RXRa 270nM:90nM, anti-RXR (NR concentration 270 nM, RXRa partner concentration 90 nM)
Method in brief: as §1

[9] = system: PPARg:RXRa 30nM:10nM, anti-RXR (NR concentration 30 nM, RXRa partner concentration 10 nM)
Method in brief: as §1

[10] = system: PPARg:RXRa 90nM:30nM, anti-RXR (NR concentration 90 nM, RXRa partner concentration 30 nM)
Method in brief: as §1

Row | Sequence | PBM binding z-score [1] | PBM binding z-score [2] | PBM binding z-score [3] | PBM binding z-score [4] | PBM binding z-score [5] | PBM binding z-score [6] | PBM binding z-score [7] | PBM binding z-score [8] | PBM binding z-score [9] | PBM binding z-score [10]
1 | CCTTTCGGGTCAAGGTTATAGCACGGGTGGTACG | 5.72 | 3.85 | 0.197 | 3.11 | 0.545 | 5.06 | 4 | 5.1 | 1.91 | 4.2
2 | CGAACTAGGTCATCCACGACAGTGAATACATTGA | 4.92 | 2.48 | 0.634 | 2.23 | 0.18 | 4.92 | 8.03 | 6.61 | 4.01 | 5.93
3 | TCTAGTTGGTCAAAGGTCACATACTCGAAATGCG | 5.54 | 5.66 | 3.58 | 5.2 | 2.28 | 6.24 | 10.8 | 9.78 | 9.93 | 11.1
4 | CCTGTTAGTTGACCATAAGGGCAACCGAAGCTCG | 0.874 | 0.297 | 0.378 | 0.396 | 0.499 | 0.707 | 0.162 | 0.397 | 0.0716 | 0.159
5 | TTACGAAGGTGAAGGTCGTTGATCCCTCTGTAGA | 2.35 | 1.9 | -0.207 | 1.48 | -0.709 | 2.66 | 2.48 | 3.86 | 2.7 | 3.16
6 | ATATGTAGGTCACATCCGGGTCATTCAGGCTATG | 4.9 | 5.58 | 3.31 | 4.45 | 1.88 | 5.8 | 9.18 | 7.48 | 5.41 | 7.3
7 | GATACAGGGTCAAGGACAGAGTACGCGTATTGAT | 6.59 | 4.45 | 0.185 | 4 | 0.413 | 5.54 | 5.7 | 5.61 | 2.93 | 4.51
8 | TGAATGGGGTTATAAGATCAGGGAACGTTGCAAA | 3.48 | 2.4 | 0.471 | 4 | 2 | 4.74 | 3.24 | 3.32 | 1.77 | 2.79
9 | AGAATCAGGTTACCAAAGATCAGGGAAACGCTTG | 0.0425 | 4.27 | -0.14 | 1.12 | 0.162 | 1.69 | 1.24 | 1.19 | 0.411 | 0.466
10 | GCAGACAGGTGAAACCCAGGTAACTCAGGGTGGC | 0.292 | -0.00475 | -0.738 | -0.364 | -0.909 | 0.818 | 0.657 | -0.0881 | -0.673 | -0.524
11 | TCTATTAATTGATTAGGGCAACCGAAACAGCGGA | 0.209 | 0.405 | 1.09 | 0.283 | 0.631 | 0.559 | 0.157 | 1.87 | 3.6 | 2.5
12 | ACTATTAGTTGAGACGACGGCAACCGATAGGTTG | -0.095 | -0.329 | -0.396 | -0.449 | 0.14 | -0.603 | 0.568 | -0.326 | -0.098 | -0.21
13 | ACAGACAGGTGAGTGAAGGTAACTAAGCTGGACG | 0.105 | -0.0477 | -0.437 | -0.48 | -0.463 | 0.107 | 0.457 | -0.0366 | -0.0843 | -0.406
14 | TCTCGGAGGACACGAAAGGTCAGATCTCGACATC | 3.11 | 3.81 | 3.83 | 3.85 | 0.385 | 3.44 | 1.37 | 2.81 | 3.01 | 2.77
15 | TTACCAAGGTGAGCTGCGGTCGTTGATCCAACTC | 0.391 | 0.351 | -0.281 | -0.0836 | -1.32 | 0.597 | -0.444 | -0.0826 | -0.536 | -0.439
16 | TCAGACAGGTGAAGGTAACTTAGGTACGCAGTCG | 1.16 | 2.01 | -0.079 | 1.41 | -0.0603 | 1.46 | 0.846 | 2.45 | 4.08 | 3.11
17 | GTACCAAGGTGAATAGGTCGTTGAGGAGTAGGCG | 0.778 | 0.909 | 0.0544 | 0.533 | -0.56 | 2.32 | 1.22 | 1.67 | 0.113 | 1.14
18 | GCTAGCAGGCCATTTGGGTAACTCAATGACGGGC | -0.758 | -0.699 | -0.371 | -0.899 | -0.88 | -0.267 | 0.519 | -0.594 | -0.844 | -0.634
19 | ACTTACGGGTCAACGAGGTTATGGCACGCGTATA | 7.06 | 5.06 | 0.89 | 4.51 | 0.72 | 5.54 | 5.52 | 5.67 | 2.05 | 3.95
20 | GGCACGAGGGCAAAGTTGATAGCATCTGTCGACG | 1.44 | 1.01 | -0.378 | 0.776 | -0.874 | 3.29 | 6.13 | 6.24 | 4.26 | 6.86
21 | TAGCCTAGGTCATTGGCCCAGTATAGTACGCATC | 4.84 | 3.9 | 1.34 | 2.45 | -0.219 | 3.53 | 2.1 | 2.32 | 0.439 | 1.49
22 | CCTTACGGGTCAATCCAGGTTATAGCATCGGAGT | 5.24 | 6.46 | 0.547 | 4.05 | 0.285 | 4.76 | 3.53 | 3.75 | 1.26 | 2.54
23 | AATACAGCGTCATCGTAGGCCAGAGTACGCACAG | -0.326 | -0.432 | -0.689 | -0.757 | -0.269 | -0.355 | 0.716 | -0.141 | -0.189 | -0.519
24 | CCCAGTTGGTCAGGAGGTCACACACCGGATATGA | 3.51 | 3.58 | 1.99 | 3.58 | 0.535 | 4.21 | 3.56 | 3.79 | 1.07 | 3
